Compounds with a hit are over-represented: about 0.99% of the library has one in this group of screens.
AmpC no deterg: qHTS Inhibitors of AmpC Beta-Lactamase (assay without detergent); AmpC nitrocefin hydrolysis, absorbance 480 nm, 0.0001% Triton; hit rate 0.52% among 330,000; P00811; Potency, µM (top dose mostly 57.1 µM), inactives show top-dose activity change, negative = inhibition, actives largely listed as inhibitors;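 further: plate controls were no compound for no effect and no enzyme for full effect; nearly all actives have a fitted effect of over 20% in size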
Target sequence (P00811 whole entry, looked up): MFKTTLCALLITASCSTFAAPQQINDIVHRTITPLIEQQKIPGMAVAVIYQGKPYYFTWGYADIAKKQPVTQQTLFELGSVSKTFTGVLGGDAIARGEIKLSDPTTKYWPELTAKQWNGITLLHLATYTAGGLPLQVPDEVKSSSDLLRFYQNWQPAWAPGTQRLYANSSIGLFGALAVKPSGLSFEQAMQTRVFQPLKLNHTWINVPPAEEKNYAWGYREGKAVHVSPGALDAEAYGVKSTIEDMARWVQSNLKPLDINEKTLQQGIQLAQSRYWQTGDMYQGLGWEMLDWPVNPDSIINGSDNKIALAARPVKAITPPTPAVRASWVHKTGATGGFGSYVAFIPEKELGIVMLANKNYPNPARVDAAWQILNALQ
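20 mM phosphate pH 7.0 + 0.01% (detergent screen) or 0.0001% Triton X-100; 5.3 nM AmpC reagent; cpd preinc 15 min RT; nitrocefin (800 uM stock) to start; A480 q20 s × 4 min; Activity was normalised to no-enzyme and no-compound control wells.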
SARS PLP yeast: qHTS of Yeast-based Assay for SARS-CoV PLP | S. cerevisiae expressing SARS-CoV PLpro, growth rescue | hit rate 0.19% among 330,000 | Potency, µM (doses to about 32.9 µM), for inactives: at the top dose activity, positive = growth rescue, most hits filed as activators | AID 485353, 2010; calls by dose curve; further: 0% is about no effect; nearly all actives have a fitted effect of over 55% in size
AMA1 RON2 block: qHTS for Inhibitors of AMA1-RON; Towards Development of Antimalarial Drug Lead: Primary Screen | Potency, µM (doses to about 58.2 µM), for the others: at the top dose activity change, negative = inhibition, most hits filed as inhibitors | hit rate 0.2% among 360,000 | AID 720542, 2013 | Plasmodium falciparum AMA1 (3D7) - RON2 peptide interaction | AlphaScreen AMA1-biotinylated RON2 peptide binding;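 further: 0% = vehicle wells and -100% = peptide control; nearly all actives have a fitted effect of over 45% in size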
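AMA1 (3D7) with his tag at 25 nM final met compounds first, then biotinylated RON2 peptide at 25 nM; detection used donor plus acceptor beads, 10 µg/mL apiece, read by AlphaScreen after 30 min at room temperature.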
NS1 function inh: qHTS Assay for Inhibitors of Influenza NS1 Protein Function. Potency, µM (top dose mostly 46.1 µM), without a hit: at the highest dose activity, positive = more growth. hit rate 0.4% among 270,000; calls by dose curve; further: actives are rising curves; nearly all actives have a fitted effect of over 50% in size
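OD600 was taken as the measure of yeast growth restored by compound in an NS1-expressing S. cerevisiae strain. Cells had been washed out of glucose medium and diluted 1:100 into galactose -URA medium, pH 6.0.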
AmpC detergent: qHTS Inhibitors of AmpC Beta-Lactamase (assay with detergent); P00811; AmpC hydrolysis of nitrocefin, absorbance 480 nm, 0.01% Triton; Potency, µM (top dose mostly 114 µM), without a hit: at the highest dose activity change, negative = inhibition, most hits filed as inhibitors; hit rate 0.041% among 370,000; AID 485294, 2010;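 further: 0% = no-compound wells and -100% = no-enzyme wells; nearly all actives have a fitted effect of over 25% in size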
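20 mM phosphate pH 7.0 + 0.01% (detergent screen) or 0.0001% Triton X-100; 5.3 nM AmpC reagent; cpd preinc 15 min RT; nitrocefin (800 uM stock) to start; A480 q20 s × 4 min; Activity was normalised to no-enzyme and no-compound control wells.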
* hit, by the source's call; ? = inconclusive; . = not tested or not shown; [ ] = dose if it differs, or a comment. Unless noted, the call rests on the fitted dose curve; in most records, active means well fitted curve in the direction sought with a large enough effect; inconclusive means small, poorly fitted or top-dose-only effect, or another doubt; inactive means no such curve, though single readings can be large; an effect the other way counts as inactive or inconclusive. Potency means the concentration at half of the fitted maximal effect.

SMILES | AmpC no deterg | SARS PLP yeast | AMA1 RON2 block | NS1 function inh | AmpC detergent
O=S(=O)(c1ccc(Cl)c(NC(=S)N/N=C/c2ccc(O)cc2)c1)N1CCOCC1 | -34% | -6% | 0% | 22% | -2%
Clc1ccccc1-c1nnc2sc(-c3ccncc3)nn12 | -14% | -5% | 2% | 4% | -13%
Cc1cccc(NC(=O)C2C3CCC4C(CCC32)C4(Cl)Cl)c1 (stereo not given) | 32µM* | 0% | -4% | 3% | -1%
Cc1cc(SCC(=O)c2ccc(O)c(O)c2)n2nc(C)c(-c3ccccc3)c2n1 | 6.3µM* | ? | 80% | 13% | 4%
COc1ccc(C2CC(=O)Oc3c(C(CCN4CCOCC4)c4cc(OC)c(OC)c(OC)c4)c(OC)cc(OC)c32)cc1 (stereo not given) | 227% | 0% | -20% | -9% | 5%
COc1ccccc1NC(=S)NC(=O)/C=C/c1ccco1 | -53% | 17% | 15% | 9% | -12%
Oc1ccc(Nc2ccc3ccccc3c2)cc1 | . | . | 14µM* | . | .
CCOc1cc(N2CCOCC2)c(OCC)cc1NC(=O)COC(=O)c1ccccc1C | 46% | 27% | -10% | 28% | -11%
O=C(CSc1nnnn1-c1ccccc1Cl)Nc1ccc2c(c1)OCCO2 | 32µM* | -6% | -7% | -17% | -2%
O=C(Cn1cc2c(n1)CCCC2)NC1CCCCCC1 | -59% | 2% | 0% | -7% | ?
CCc1ccc(NC(=O)C2=CC(c3cccs3)=NS(=O)(=O)N2C)cc1 | 18µM* | 13% | -19% | 12% | -10%
Cc1ccc(NC2=C(Cl)C(=O)OC2OC(=O)c2ccc(C)cc2)cc1 (stereo not given) | -47% | -19% | -18% | . | 8.9µM*
CCn1c(=S)sc2c(=O)n(CC(=O)Nc3ccccc3)c(C)nc21 | -26% | 14% | 63% | -1% | ?
Cc1c(C(=O)N(C)C)sc2c1c(=O)n(-c1ccc(Cl)c(Cl)c1)c(=O)n2Cc1ccc(F)cc1 | . | . | . | . | 7%
Cc1ccc(C=C2C(Cl)=C(Cl)C(Cl)=C2Cl)cc1 | 16µM* | 0% | ? | 8% | -1%
Cc1ccc(NS(=O)(=O)c2ccc3[nH]c4c(c3c2)CCCC4)cc1N(C)C | . | . | . | . | 1%
Cc1ccc(NC(=O)CSc2nn(-c3ccc(Cl)cc3)c(=S)s2)cc1S(=O)(=O)N(C)C | -54% | -6% | 41% | -3% | 11%
Cc1cc(NC(=O)CSc2nnc(COc3ccccc3)o2)no1 | -34% | -2% | 11µM* | 3% | -14%
O=C(/C=C\NCC(=O)c1ccccc1)c1ccc(F)cc1 | 18µM* | 2% | -10% | -4% | 1%
COc1ccc(C2CC(=O)Oc3c(C(CCN4CCN(c5ccccc5)CC4)c4ccc(N(C)C)cc4)c(OC)cc(OC)c32)cc1 (stereo not given) | 63% | 7% | 11µM* | 1% | -4%
CCN(CC)c1ccc(C(NC(=O)C(C)C)c2ccc3cccnc3c2O)cc1 (stereo not given) | . | . | -15% | . | .
C1C[C@@H]2CN(CCCN3CCOCC3)[C@@H](C1)O2 | . | . | . | -3% | .
COc1ccccc1CNC(=O)C1CCN(S(=O)(=O)c2ccc3[nH]c(=O)ccc3c2)CC1 | . | . | . | . | 1%
CCOc1ccc(-n2ccnc2SCC(=O)Nc2ccc(OC)cc2OC)cc1 | . | . | . | . | -3%
O=C(Nc1ccc(F)cc1F)N1CCc2c(sc3c2CCCC3)C1c1ccc(F)cc1 (stereo not given) | . | . | . | . | 15%
SMILES | AmpC no deterg | SARS PLP yeast | AMA1 RON2 block | NS1 function inh | AmpC detergent
O=C(N1CCOCC1)C1(c2ccccc2)CCNCC1 | . | . | . | -3% | .
Cc1ccc(S(=O)(=O)NCc2ccc3c(c2)cc(C)n3C)cc1 | 25µM* | -9% | -11% | ? | ?
COc1ccc(CNC(=O)c2cnc3sc(N4CCOCC4)nn3c2=O)cc1 | . | . | . | . | -8%
CCn1c(=S)sc2c(=O)n(CC(=O)Nc3ccc(Cl)cc3)c(C)nc21 | 7.1µM* | -1% | -7% | 10% | -3%
Cn1c(=O)[nH]c(=O)c2c1nc(CN1CCN(c3cccc(Cl)c3)CC1)n2Cc1ccccc1Cl | 45µM* | -2% | -1% | -66% | ?
O=[N+]([O-])c1ccc(CNCc2cc(Cl)ccc2O)cc1 | 3.2µM* | 2% | 67% | . | -4%
COc1ccc(S(=O)(=O)NCCc2sc(-c3cccc(F)c3)nc2C)cc1 | . | . | . | . | 6%
Cc1[nH]c2ccccc2c1/C=N/NC(=O)c1cccc(S(=O)(=O)Nc2cccc(C(F)(F)F)c2)c1 | 4.5µM* | 1% | 20% | 7% | -7%
Cc1cc(C)nc(Nc2ccc(N3CCCC3)cc2)n1 | -33% | 3% | 32µM* | -5% | ?
CC(C)(C)c1ccc(C(=O)Nc2nnc(Cc3c[nH]c4ccccc34)s2)cc1 | 11µM* | 8% | 25% | 2% | -3%
Cc1c2cnn(-c3ccccc3)c(=O)c2c(C)n1CCCC(=O)Nc1cccc(F)c1 | . | . | . | . | 19%
COc1cc(C2CC(=O)Oc3c(C(CCN4CCCC(C)C4)c4ccc(N(C)C)cc4)c(OC)cc(OC)c32)cc(OC)c1OC (stereo not given) | 220% | -4% | -27% | -48% | -3%
Cc1ccc(-c2nnc(Nc3ccc(O)cc3)c3ccccc23)cc1S(=O)(=O)NC(C)(C)CO | . | . | . | . | -6%
O=C(Nc1ccccc1O)c1ccc(NS(=O)(=O)c2cccc3cccnc23)cc1 | 16µM* | -2% | 65% | -15% | -2%
N#CC1=C(N)Oc2cc(N)ccc2C1c1ccc(F)cc1 (stereo not given) | -34% | 4% | -5% | 22% | -11%
CC(=O)Oc1cc(C(=O)OCC(=O)NC23CC4CC(CC(C4)C2)C3)cc(OC(C)=O)c1OC(C)=O | . | . | 20µM* | . | .
COc1ccc(CCNC(=O)c2ccc(Nc3nc4ccccc4n4nnnc34)cc2)cc1OC | . | . | . | . | -2%
CCOC(=O)/C(=N/Nc1ccc(OC)cc1)N1CCCc2ccccc21 | -2% | -2% | 22µM* | -52% | -9%
COC(=O)c1ccc(NC(=O)CN2CCCN(Cc3ccc(Cl)cc3)S2(=O)=O)cc1 | . | . | . | . | 4%
CN(C)C(CNC(=O)c1ccc(Br)cc1)c1ccco1 (stereo not given) | -2% | 0% | 0% | 8% | 2%
C/C(CC(=O)Nc1ccc(Cl)c(C(F)(F)F)c1)=N\NC(=O)c1cc2ccccc2cc1O | 10µM* | 1% | 80% | 3% | -6%
CCN(c1ccccc1)S(=O)(=O)c1ccc(Cl)c(NC(=O)Nc2ccc(Cl)cc2C#N)c1 | -47% | 3% | -2% | -7% | 1%
CCOC(=O)CCc1c(C)n[nH]c1C | -14% | -1% | 8% | . | 1%
Cc1[nH]c2ccccc2c1/C=N/NC(=O)C1CC1(c1ccccc1)c1ccccc1 (stereo not given) | 11µM* | 10% | -17% | 8% | 0%
COc1cccc(NC(=O)N2CCC(n3c(C)nc4cccnc43)CC2)c1 | . | . | . | . | -2%
Cc1ccc(NC(=O)C2CCCCC2C(=O)O)cc1C (stereo not given) | -12% | 0% | -7% | -1% | 12%
NNCc1ccccc1 | . | . | 32µM* | . | .
CN(C)S(=O)(=O)c1cc(NC(=O)CSc2nn(-c3ccc(Cl)cc3)c(=S)s2)ccc1Cl | 14µM* | ? | 15% | ? | ?
CN1C(=O)C(=Cc2ccc(N3CCOCC3)o2)C(=O)N(C)C1=S | -15% | 0% | -7% | 5% | 0%
CCOC(=O)c1c(NC(=O)C(C)Sc2cn(CCNC(=O)c3ccccc3OC)c3ccccc23)sc2c1CCC2 (stereo not given) | . | . | . | . | -2%

Screening data deposited in PubChem by National Center for Advancing Translational Sciences (NCATS).
